Assay in all cases: DAPPL (digital affinity profiling via proximity ligation, sequencing); 10 mM Tris-HCl pH 7.5, 50 mM NaCl, 1 mM DTT, 4% glycerol, room temperature, 30 min; GST-TFs on glutathione beads, 16-mer random dsDNA library, 0.1% formaldehyde crosslink after washing; high values mean tight binding
The target in one assay is T1, FLI1 (Homo sapiens, UniProt Q01543 1-452).
T1 sequence: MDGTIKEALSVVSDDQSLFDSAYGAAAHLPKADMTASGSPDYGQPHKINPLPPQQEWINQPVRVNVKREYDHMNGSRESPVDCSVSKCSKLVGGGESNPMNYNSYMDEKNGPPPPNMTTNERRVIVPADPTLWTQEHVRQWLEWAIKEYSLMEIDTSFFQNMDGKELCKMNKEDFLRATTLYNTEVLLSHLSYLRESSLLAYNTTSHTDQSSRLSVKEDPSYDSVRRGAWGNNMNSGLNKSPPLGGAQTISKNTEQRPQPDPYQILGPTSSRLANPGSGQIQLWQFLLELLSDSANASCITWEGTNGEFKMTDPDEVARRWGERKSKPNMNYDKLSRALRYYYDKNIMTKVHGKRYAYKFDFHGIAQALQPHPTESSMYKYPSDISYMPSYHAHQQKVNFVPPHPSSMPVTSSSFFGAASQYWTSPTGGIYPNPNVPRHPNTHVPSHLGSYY
The note with it: protein: recombinant; tags: N-terminal GST; dsDNA, one strand shown. The essentials: (§1)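 Sequencing on an Illumina NextSeq500 followed washing, crosslinking with 0.1% formaldehyde, proximity ligation (BsaI/T4 ligase, 1 h, 37 °C) and PCR amplification of pools that had been incubated for 30 min at room temperature with 200 nmole of a random double-stranded 16-mer DNA library in Tris/NaCl/DTT/glycerol buffer. Each pool held DNA-barcoded human transcription factors, expressed in yeast as GST fusions and captured on glutathione beads, plus a tag-only sample. Binding signal is a hexamer's read frequency for a factor divided by its frequency in the tag-only sample.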

A further assay addresses T2, ELK1 (Homo sapiens, UniProt P19419 1-428).
T2 sequence: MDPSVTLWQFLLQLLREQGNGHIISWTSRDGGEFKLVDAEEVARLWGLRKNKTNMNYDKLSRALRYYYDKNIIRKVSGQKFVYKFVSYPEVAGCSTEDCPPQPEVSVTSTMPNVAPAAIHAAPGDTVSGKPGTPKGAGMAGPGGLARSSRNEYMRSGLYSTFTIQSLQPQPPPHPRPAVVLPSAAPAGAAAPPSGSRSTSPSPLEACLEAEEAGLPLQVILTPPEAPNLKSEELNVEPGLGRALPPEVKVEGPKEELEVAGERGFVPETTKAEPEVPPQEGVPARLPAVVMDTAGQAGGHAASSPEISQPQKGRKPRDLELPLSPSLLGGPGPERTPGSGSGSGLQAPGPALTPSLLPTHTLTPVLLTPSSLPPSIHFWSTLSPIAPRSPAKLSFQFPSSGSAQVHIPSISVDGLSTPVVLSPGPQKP
The note with it: protein: recombinant; tags: N-terminal GST; dsDNA, one strand shown. A digest of the protocol:
as §1

A further assay addresses T3, GABPA (Homo sapiens, UniProt Q06546 1-454).
T3 sequence: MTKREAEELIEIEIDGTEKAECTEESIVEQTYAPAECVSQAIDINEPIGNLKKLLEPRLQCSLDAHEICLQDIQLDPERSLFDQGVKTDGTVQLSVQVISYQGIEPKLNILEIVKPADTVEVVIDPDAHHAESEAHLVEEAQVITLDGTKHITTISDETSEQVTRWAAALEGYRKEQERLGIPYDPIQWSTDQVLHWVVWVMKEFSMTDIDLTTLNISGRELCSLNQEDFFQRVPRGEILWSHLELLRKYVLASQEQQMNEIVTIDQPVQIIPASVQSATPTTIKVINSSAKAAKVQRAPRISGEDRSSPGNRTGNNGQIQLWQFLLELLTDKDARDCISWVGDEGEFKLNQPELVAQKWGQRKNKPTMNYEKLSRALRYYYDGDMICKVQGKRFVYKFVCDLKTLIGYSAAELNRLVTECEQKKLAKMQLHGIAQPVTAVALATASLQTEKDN
The note with it: protein: recombinant; tags: N-terminal GST; dsDNA, one strand shown. A digest of the protocol:
as §1

For another assay, the target named is T4, ERG (Homo sapiens, UniProt P11308 1-479).
T4 sequence: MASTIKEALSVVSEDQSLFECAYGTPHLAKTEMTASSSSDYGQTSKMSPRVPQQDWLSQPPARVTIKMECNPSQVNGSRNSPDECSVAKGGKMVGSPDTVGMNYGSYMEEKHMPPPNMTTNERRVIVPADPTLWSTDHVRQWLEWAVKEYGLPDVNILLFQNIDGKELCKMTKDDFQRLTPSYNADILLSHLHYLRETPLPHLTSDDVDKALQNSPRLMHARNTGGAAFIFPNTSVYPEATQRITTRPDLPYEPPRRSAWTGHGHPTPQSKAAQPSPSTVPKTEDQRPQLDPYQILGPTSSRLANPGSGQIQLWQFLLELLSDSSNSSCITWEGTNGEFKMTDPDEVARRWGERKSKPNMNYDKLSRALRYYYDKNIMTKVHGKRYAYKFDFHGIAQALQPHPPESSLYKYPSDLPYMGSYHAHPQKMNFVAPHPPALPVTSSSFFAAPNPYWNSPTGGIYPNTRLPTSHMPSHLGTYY
The following applies: protein: recombinant; tags: N-terminal GST; dsDNA, one strand shown. A digest of the protocol: as §1

For the next assay, the target named is ELF1 (Homo sapiens, UniProt P32519 1-619). The following applies: protein: recombinant; tags: N-terminal GST; dsDNA, one strand shown. The essentials:
as §1

The target in a further assay is T5, EHF (Homo sapiens, UniProt Q9NZC4 1-300).
T5 sequence: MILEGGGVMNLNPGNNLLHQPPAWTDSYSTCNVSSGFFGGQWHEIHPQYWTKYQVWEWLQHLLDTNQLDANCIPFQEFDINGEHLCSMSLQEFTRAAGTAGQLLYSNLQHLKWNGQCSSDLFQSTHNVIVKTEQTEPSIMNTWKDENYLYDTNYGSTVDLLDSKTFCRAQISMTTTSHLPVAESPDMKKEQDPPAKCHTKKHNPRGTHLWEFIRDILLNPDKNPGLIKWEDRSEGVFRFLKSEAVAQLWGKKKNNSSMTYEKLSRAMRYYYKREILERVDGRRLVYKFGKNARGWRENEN
The following applies: protein: recombinant; tags: N-terminal GST; dsDNA, one strand shown. A digest of the protocol: as §1

For a further assay, the target named is SPI1 (Homo sapiens, UniProt P17947 1-270). The following applies: protein: recombinant; tags: N-terminal GST; dsDNA, one strand shown. A digest of the protocol: as §1
The next assay addresses SPIB (Homo sapiens, UniProt Q01892 1-262). The following applies: protein: recombinant; tags: N-terminal GST; dsDNA, one strand shown. A digest of the protocol: as §1
The next assay has as its target T6, ELK3 (Homo sapiens, UniProt P41970 1-407).
T6 sequence: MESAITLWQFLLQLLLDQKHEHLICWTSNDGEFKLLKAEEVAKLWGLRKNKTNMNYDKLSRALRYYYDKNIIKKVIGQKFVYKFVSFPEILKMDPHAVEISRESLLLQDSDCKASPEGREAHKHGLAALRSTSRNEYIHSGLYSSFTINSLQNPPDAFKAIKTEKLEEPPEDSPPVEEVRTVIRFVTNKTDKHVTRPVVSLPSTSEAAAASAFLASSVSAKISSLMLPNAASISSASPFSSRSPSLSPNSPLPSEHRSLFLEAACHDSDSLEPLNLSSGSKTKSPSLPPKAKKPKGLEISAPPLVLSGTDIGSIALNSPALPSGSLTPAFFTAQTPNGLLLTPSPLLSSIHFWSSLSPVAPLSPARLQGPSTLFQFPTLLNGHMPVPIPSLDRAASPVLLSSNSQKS
The following applies: protein: recombinant; tags: N-terminal GST; dsDNA, one strand shown. A digest of the protocol:
as §1

The target of a further assay is T7, FEV (Homo sapiens, UniProt Q99581 1-238).
T7 sequence: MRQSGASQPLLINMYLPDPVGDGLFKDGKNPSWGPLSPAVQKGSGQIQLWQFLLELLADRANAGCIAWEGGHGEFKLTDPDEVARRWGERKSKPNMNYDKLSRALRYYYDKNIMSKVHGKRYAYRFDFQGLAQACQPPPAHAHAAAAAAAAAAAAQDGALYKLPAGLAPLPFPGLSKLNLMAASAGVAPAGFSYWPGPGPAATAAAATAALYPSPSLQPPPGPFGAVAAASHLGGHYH
The following applies: protein: recombinant; tags: N-terminal GST; dsDNA, one strand shown. The essentials: as §1

Another assay has as its target ETV5 (Homo sapiens, UniProt P41161 1-510). The following applies: protein: recombinant; tags: N-terminal GST; dsDNA, one strand shown. The essentials: as §1
The target in a further assay is HSF1 (Homo sapiens, UniProt Q00613 1-529). The following applies: protein: recombinant; tags: N-terminal GST; chain copies: 3; dsDNA, one strand shown. A digest of the protocol: as §1
HSF1, sequence (Q00613 whole entry): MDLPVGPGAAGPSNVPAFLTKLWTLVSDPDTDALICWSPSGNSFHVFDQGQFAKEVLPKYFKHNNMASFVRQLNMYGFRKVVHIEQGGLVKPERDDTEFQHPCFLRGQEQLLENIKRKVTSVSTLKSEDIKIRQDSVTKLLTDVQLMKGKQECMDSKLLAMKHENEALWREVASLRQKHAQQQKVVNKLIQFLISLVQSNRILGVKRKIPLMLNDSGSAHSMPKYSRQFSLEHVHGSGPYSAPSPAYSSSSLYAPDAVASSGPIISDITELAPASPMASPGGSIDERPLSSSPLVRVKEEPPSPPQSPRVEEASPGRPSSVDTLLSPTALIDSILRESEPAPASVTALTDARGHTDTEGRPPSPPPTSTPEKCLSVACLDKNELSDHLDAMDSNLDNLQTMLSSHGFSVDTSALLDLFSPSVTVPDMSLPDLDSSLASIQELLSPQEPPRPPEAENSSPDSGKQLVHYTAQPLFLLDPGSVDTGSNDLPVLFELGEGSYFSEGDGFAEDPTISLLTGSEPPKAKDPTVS
Another assay concerns the target T8, SPIC (Homo sapiens, UniProt Q8N5J4 1-248).
T8 sequence: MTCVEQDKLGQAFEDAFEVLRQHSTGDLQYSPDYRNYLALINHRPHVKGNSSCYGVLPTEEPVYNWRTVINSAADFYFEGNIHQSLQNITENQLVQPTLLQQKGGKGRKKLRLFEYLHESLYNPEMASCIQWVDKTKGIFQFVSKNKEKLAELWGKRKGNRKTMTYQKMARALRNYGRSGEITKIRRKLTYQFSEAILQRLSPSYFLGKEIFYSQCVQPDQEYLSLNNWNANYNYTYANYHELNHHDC
The note with it: protein: recombinant; tags: N-terminal GST; dsDNA, one strand shown. A digest of the protocol: as §1

A further assay addresses ELF4 (Homo sapiens, UniProt Q99607 1-663). The note with it: protein: recombinant; tags: N-terminal GST; dsDNA, one strand shown. A digest of the protocol:
as §1

The next assay addresses T9, ELK4 (Homo sapiens, UniProt P28324-2 1-405).
T9 sequence: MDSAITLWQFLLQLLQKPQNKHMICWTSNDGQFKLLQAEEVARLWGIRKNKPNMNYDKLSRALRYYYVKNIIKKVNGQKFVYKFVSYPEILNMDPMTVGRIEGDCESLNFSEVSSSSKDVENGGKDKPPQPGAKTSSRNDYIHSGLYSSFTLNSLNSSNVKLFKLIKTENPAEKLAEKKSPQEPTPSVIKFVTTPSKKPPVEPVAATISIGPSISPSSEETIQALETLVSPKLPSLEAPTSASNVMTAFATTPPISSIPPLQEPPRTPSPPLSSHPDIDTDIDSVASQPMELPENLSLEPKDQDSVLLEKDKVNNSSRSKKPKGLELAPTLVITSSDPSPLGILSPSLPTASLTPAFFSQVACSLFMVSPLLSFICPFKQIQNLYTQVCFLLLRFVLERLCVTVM
The note with it: protein: recombinant; tags: N-terminal GST; dsDNA, one strand shown. The essentials:
as §1

The target of another assay is T10, ETV2 (Homo sapiens, UniProt O00321 1-342).
T10 sequence: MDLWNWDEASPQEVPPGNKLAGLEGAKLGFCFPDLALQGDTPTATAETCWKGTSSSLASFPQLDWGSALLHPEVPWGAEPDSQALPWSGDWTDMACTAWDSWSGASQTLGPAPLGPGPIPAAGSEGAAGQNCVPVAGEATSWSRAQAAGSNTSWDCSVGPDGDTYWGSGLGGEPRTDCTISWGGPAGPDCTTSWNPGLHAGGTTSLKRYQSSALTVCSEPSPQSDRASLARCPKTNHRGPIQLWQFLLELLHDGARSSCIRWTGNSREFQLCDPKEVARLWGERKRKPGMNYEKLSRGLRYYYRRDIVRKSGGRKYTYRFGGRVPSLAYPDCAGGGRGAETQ
The following applies: protein: recombinant; tags: N-terminal GST; dsDNA, one strand shown. A digest of the protocol:
as §1

The next assay concerns the target CRX (Homo sapiens, UniProt O43186 1-299). The note with it: protein: recombinant; tags: N-terminal GST; dsDNA, one strand shown. A digest of the protocol:
as §1

For the next assay, the target named is ETV1 (Homo sapiens, UniProt P50549 1-477). The note with it: protein: recombinant; tags: N-terminal GST; dsDNA, one strand shown. A digest of the protocol:
as §1

ETV5, sequence (P41161 whole entry): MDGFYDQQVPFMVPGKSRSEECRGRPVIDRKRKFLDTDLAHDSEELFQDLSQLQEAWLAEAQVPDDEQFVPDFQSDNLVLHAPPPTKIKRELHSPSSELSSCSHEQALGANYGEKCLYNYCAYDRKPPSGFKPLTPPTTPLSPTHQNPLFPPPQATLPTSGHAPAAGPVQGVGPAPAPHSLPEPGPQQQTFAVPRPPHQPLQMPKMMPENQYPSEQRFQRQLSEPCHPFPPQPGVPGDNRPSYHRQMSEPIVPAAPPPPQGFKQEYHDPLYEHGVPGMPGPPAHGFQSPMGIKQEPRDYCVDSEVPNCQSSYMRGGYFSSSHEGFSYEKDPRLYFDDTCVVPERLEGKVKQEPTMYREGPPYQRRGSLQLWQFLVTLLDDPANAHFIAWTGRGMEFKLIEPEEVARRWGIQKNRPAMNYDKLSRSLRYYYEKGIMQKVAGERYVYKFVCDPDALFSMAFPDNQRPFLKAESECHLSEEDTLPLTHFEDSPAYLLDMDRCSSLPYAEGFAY
SPIB, sequence (Q01892 whole entry): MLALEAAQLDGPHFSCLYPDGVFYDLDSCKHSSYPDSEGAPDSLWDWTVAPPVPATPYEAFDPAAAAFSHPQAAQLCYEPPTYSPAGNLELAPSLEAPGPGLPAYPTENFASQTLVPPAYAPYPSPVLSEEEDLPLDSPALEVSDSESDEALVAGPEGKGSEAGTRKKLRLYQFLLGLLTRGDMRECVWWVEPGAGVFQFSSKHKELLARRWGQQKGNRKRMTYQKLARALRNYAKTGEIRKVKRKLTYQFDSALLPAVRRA
ELF4, sequence (Q99607 whole entry): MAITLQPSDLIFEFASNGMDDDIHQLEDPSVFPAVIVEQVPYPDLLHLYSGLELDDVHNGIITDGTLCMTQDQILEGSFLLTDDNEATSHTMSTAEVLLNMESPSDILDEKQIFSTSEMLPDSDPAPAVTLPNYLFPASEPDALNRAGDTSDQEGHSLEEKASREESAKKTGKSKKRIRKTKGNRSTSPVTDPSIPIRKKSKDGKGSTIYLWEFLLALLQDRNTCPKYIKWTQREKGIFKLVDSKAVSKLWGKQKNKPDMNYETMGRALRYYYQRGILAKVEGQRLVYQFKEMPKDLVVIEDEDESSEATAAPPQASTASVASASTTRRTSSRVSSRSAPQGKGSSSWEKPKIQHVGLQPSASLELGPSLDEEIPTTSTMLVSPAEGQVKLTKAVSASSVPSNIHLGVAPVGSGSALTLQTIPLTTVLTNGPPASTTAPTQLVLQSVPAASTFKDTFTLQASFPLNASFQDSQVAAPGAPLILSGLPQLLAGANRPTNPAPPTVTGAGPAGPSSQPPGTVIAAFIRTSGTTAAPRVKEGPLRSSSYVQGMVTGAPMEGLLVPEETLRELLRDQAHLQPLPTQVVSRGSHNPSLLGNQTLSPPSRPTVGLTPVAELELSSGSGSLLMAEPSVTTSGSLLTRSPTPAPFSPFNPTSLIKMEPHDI
ETV1, sequence (P50549 whole entry): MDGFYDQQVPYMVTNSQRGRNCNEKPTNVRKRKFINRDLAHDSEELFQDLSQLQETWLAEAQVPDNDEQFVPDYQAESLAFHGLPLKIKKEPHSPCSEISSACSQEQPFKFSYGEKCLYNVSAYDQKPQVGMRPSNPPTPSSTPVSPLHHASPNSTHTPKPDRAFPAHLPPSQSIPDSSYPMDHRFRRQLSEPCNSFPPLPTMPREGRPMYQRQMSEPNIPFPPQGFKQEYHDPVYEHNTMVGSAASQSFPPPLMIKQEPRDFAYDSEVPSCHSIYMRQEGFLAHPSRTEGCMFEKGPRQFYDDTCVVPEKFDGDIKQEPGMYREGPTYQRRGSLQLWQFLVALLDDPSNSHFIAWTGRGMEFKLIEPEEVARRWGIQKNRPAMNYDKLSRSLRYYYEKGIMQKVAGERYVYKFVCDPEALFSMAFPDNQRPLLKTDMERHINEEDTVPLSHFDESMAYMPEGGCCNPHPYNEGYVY
ELF1, sequence (P32519 whole entry): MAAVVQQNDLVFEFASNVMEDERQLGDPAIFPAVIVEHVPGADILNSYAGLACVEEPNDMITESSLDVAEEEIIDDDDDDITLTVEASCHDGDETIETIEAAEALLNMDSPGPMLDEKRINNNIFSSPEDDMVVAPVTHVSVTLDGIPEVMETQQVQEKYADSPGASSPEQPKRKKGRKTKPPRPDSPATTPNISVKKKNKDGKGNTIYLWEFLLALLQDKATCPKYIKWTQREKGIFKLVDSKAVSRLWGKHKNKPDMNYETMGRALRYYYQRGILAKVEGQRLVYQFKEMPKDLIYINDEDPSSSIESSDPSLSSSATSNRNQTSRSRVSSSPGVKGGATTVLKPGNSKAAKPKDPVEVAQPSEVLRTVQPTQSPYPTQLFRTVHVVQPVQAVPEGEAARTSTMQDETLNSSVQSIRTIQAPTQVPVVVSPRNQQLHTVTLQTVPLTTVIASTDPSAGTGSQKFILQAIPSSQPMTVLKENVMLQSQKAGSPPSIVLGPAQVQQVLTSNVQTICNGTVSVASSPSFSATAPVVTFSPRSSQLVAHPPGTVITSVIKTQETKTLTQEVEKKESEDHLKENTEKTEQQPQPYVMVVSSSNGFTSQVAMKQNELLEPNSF
CRX, sequence (O43186 whole entry): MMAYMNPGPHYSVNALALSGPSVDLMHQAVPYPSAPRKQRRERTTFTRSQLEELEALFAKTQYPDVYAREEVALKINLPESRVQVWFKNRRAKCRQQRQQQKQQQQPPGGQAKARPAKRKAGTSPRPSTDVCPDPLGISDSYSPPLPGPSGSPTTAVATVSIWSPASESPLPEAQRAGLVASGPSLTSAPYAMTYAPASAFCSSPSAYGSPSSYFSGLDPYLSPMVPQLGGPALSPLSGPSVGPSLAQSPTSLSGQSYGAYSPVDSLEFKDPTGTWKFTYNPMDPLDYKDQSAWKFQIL

On to GTCTAA, for which the binding signal was 1.05 fold enrichment (6-mer frequency, TF over GST control) in the assay with FLI1; 1.03 fold enrichment (6-mer frequency, TF over GST control) with ELK1; 1.14 fold enrichment (6-mer frequency, TF over GST control) with GABPA; 1.09 fold enrichment (6-mer frequency, TF over GST control) with ERG; 1.09 fold enrichment (6-mer frequency, TF over GST control) in the assay with ELF1; 1.02 fold enrichment (6-mer frequency, TF over GST control) in the assay with EHF. Moreover, the binding signal in the assay with SPI1 was 1.08 fold enrichment (6-mer frequency, TF over GST control); in the assay with SPIB, 1.09 fold enrichment (6-mer frequency, TF over GST control); with ELK3, 1.12 fold enrichment (6-mer frequency, TF over GST control); with FEV, 1.03 fold enrichment (6-mer frequency, TF over GST control); with ETV5, 1.01 fold enrichment (6-mer frequency, TF over GST control); with HSF1, 1.03 fold enrichment (6-mer frequency, TF over GST control). Moreover, the binding signal was 1.11 fold enrichment (6-mer frequency, TF over GST control) with SPIC; 1.13 fold enrichment (6-mer frequency, TF over GST control) in the assay with ELF4; 1.14 fold enrichment (6-mer frequency, TF over GST control) with ELK4; 1.06 fold enrichment (6-mer frequency, TF over GST control) with ETV2; 1.33 fold enrichment (6-mer frequency, TF over GST control) with CRX; 1.11 fold enrichment (6-mer frequency, TF over GST control) with ETV1.

The record behind these values is publication PMC7862700, “An all-to-all approach to the identification of sequence-specific readers for epigenetic DNA modifications on cytosine”.
